# Laboratory results taken from ChEMBL document CHEMBL1157539, “Thousands of chemical starting points for antimalarial lead identification” (Nature, 2010).
# What was measured:
# Type in all cases: functional
# Plasmodium falciparum [1] = experiment: GSK_TCMDC: Inhibition of Plasmodium falciparum 3D7 in whole red blood cells, using parasite LDH activity as an index of growth. Test compounds present at 2uM
# Plasmodium falciparum [2] = experiment: GSK_TCMDC: Inhibition of Plasmodium falciparum Dd2 in whole red blood cells, using parasite LDH activity as an index of growth. Test compounds present at 2uM
# HepG2 = experiment: GSK_TCMDC: Percent inhibition of human HepG2 cell line. Test compounds present at 10uM.
SMILES,Inhibition (Plasmodium falciparum [1]),Inhibition (Plasmodium falciparum [2]),Inhibition (HepG2)
CCCCCCCCNCC(O)c1cc(-c2ccc(Cl)cc2)nc2cc(C)ccc12 (stereo not given),99%,99%,0%
Cc1nc2ccc(F)cc2n1C1CCN(C(=O)Cc2ccc(F)c(F)c2)CC1,100%,99%,2%
Cc1cc(N[C@@H](CC(C)C)C(=O)NCCc2ccccc2)nc(NCc2ccccc2C)n1.O=C(O)C(F)(F)F,93%,74%,17%
CCOc1c(Br)cc(Br)cc1CNCCCCNc1nc2ccccc2[nH]1,100%,37%,25%
O=C(N[C@H]1CCN(Cc2ccc(OCCCN3CCCCC3)cc2)C1)c1ccc(Oc2ccccc2)cc1,96%,11%,56%
CN(C)Cc1cccc(CNC(=O)c2sccc2OCc2ccc(Cl)cc2)c1,90%,88%,7%
C[C@@H]([C@@H](CCCCc1ccccc1)C(=O)N[C@H](C(=O)Nc1cccnc1)C(C)(C)C)N(O)C=O,98%,98%,0%
CN(CCN)Cc1ccc(-c2ccc(-c3nc4cc(C(F)(F)F)ccc4[nH]3)s2)cc1.O=C(O)C(F)(F)F,98%,98%,37%
CC(=O)c1ccc(NC(=O)Nc2ccc3nccc(N4CCN(C)CC4)c3c2)cc1,100%,93%,2%
Cc1ccccc1C1CCN(C2CCC(NC(=O)/C=C/c3ccc(F)c(F)c3)CC2)CC1 (stereo not given),93%,7%,34%
O=C1Nc2cccc3c2C1(CCCCCN1CCC(c2c[nH]c4ccncc24)CC1)CCC3 (stereo not given),95%,3%,8%
CCOc1ccc2c(c1)N(C(=O)C=Cc1ccccc1)C(C)(C)c1ssc(=S)c1-2,83%,77%,3%
Cc1cc(N[C@@H](Cc2ccccc2)C(=O)NCc2cccs2)nc(Nc2ccccc2)n1.O=C(O)C(F)(F)F,96%,36%,3%
COc1ccc2[nH]c(C)cc(=NN=Cc3ccccc3)c2c1,80%,6%,4%
CS(=O)(=O)Cc1ccc(Nc2nccc(-c3c(-c4cccc(NC(=O)C5CCCCC5)c4)nn4ncccc34)n2)cc1,98%,99%,31%
COC(=O)c1cccc(CNCc2cccc(-c3ccc(-c4nc5cccc(C)c5[nH]4)cc3)c2)c1.O=C(O)C(F)(F)F,100%,52%,3%
CCc1cn2c3c(cc(C(=O)N[C@@H](Cc4cc(F)cc(F)c4)[C@H](O)CNC4CCCCC4)cc13)N(C)S(=O)(=O)CC2.O=CO,100%,99%,9%
COc1cc2c(Nc3cccc(NC(=O)c4ccccc4)c3)ncnc2cc1OCCCN1CCOCC1,100%,100%,0%
COc1ccc(-c2cccc(CNCc3ccc(F)cc3)c2)cc1S(=O)(=O)NCCN1CCCC1.O=C(O)C(F)(F)F,100%,16%,20%
COc1ccc2nc(C)cc(Nc3ccc(Cl)c(Cl)c3)c2c1,100%,99%,30%

SMILES,Inhibition (Plasmodium falciparum [1]),Inhibition (Plasmodium falciparum [2]),Inhibition (HepG2)
Nc1cccc(CNCc2ccc(-c3ccc(-c4nc5ccccc5[nH]4)s3)cc2)c1.O=C(O)C(F)(F)F,100%,93%,12%
CN1CCCC(CN2CCN(Cc3ccc(-c4cccc(-c5nc6cc(F)ccc6[nH]5)c4)cc3)CC2)C1.O=C(O)C(F)(F)F (stereo not given),100%,99%,92%
FC(F)(F)c1cccc(CNCC2CCN(CC3CCCCC3)CC2)c1.O=C(O)C(F)(F)F,100%,24%,21%
CCCC(C)Nc1nc(C)cc(N[C@@H](Cc2ccccc2)C(=O)Nc2ccccc2)n1.O=C(O)C(F)(F)F (stereo not given in full),100%,67%,50%
Cc1ccc(CNC(=O)[C@H](CCCN)Nc2cc(C)nc(NCC3CCCCC3)n2)cc1.O=C(O)C(F)(F)F,90%,0%,1%
OC(CNc1ccnc(Nc2ccccc2)n1)c1ccc(C(F)(F)F)cc1 (stereo not given),100%,39%,3%
Cl.O=C(N[C@@H](Cc1cc(F)cc(F)c1)[C@H](O)CNCc1cccc(C(F)(F)F)c1)c1cc(C2CCCC2)cc(N2CCCC2=O)c1,95%,45%,37%
COc1ccc(CNC2CCN(C)CC2)cc1-c1ccc(OC)c(S(=O)(=O)NCc2ccccc2)c1.O=C(O)C(F)(F)F,99%,95%,10%
COc1cc(Nc2ncc3c(C)nc(-c4cc5ccccc5[nH]4)n3n2)cc(OC)c1OC,91%,65%,19%
COc1cccc(Nc2nc(NCCO)c3ccccc3n2)c1.Cl,99%,88%,1%
CCN(CC)CCN(Cc1ccc(-c2ccc(C(F)(F)F)cc2)cc1)C(=O)Cn1c(CCc2cccc(F)c2F)nc(=O)c2cc(F)ccc21.O=C(O)C(O)C(O)C(=O)O,98%,45%,15%
CCNc1cc(C(=O)N[C@@H](Cc2ccccc2)[C@H](O)CNC(C)CC(C)C)c(F)c(N2CCCCS2(=O)=O)c1.O=CO (stereo not given in full),95%,66%,6%
CCn1c(-c2nonc2N)nc2cnc(Oc3cccc(NC(=O)c4ccc(OCCN(C(C)C)C(C)C)cc4)c3)cc21,97%,10%,63%
CCCc1cc(NC2CCN(C)CC2)nc(Nc2ccc(C)cc2)n1,100%,20%,25%
O=C(/C=C/c1ccc(C(F)(F)F)cc1)NCCCCCN1CCN(C(=O)Nc2ccc(Cl)cc2)CC1,88%,0%,37%
CC1=C(C(=O)OC(C)C)C(c2ccccc2Cl)C2=C(CC(c3ccccc3)CC2=O)N1 (stereo not given),93%,84%,15%
Cc1ccc(S(=O)(=O)NC2CCN(c3ccnc4cc(Cl)ccc34)C2)cc1.O=C(O)C(F)(F)F (stereo not given),99%,90%,21%
CCOc1ccc(Nc2cc(C)nc(Nc3ccc(OCC)cc3)n2)cc1,100%,49%,3%
Cc1ccc2c(=NN=Cc3cccc(Cl)c3)cc(C)[nH]c2c1,96%,52%,50%
O=C(C=Cc1cccs1)Nc1ccc(-c2nc3ccccc3[nH]2)cc1,83%,3%,0%

SMILES,Inhibition (Plasmodium falciparum [1]),Inhibition (Plasmodium falciparum [2]),Inhibition (HepG2)
O=C(NCCN1CCOCC1)c1ccc(O)c(-c2cccc(C(F)(F)F)c2)c1,95%,48%,0%
O=C(Nc1cccc(CN2CCCN(Cc3ncc[nH]3)CC2)c1)c1ccc(Cl)c(Cl)c1.O=C(O)C(F)(F)F,100%,16%,8%
O=C(O)C(F)(F)F.c1cc(CN2CCc3ccccc3CC2)cc(-c2c[nH]c3nc(NC4CCCC4)ncc23)c1,99%,49%,31%
Cl.Oc1ccc(-c2cc(COc3ccccc3C(F)(F)F)c(C3=CCNCC3)cc2COc2ccccc2C(F)(F)F)cc1,100%,62%,18%
Cc1cc2nc(-c3ccc(/C=C/C(=O)NCCc4ccccc4)cc3)[nH]c2cc1C,98%,13%,3%
O=C(O)C(F)(F)F.OCCN1CCN(Cc2ccc(-c3cccc(-c4nc5cc(F)ccc5[nH]4)c3)cc2)CC1,100%,61%,21%
CCOc1cc(N)c2nc3ccc([N+](=O)[O-])cc3cc2c1,100%,78%,73%
Nc1ncc(-c2ccc3[nH]ccc3c2)c2ccc(-c3ccncc3)cc12,100%,100%,42%
Cc1cccc2nc(-c3ccc(-c4ccc(NC(=O)NCc5cccc(F)c5)cc4)s3)[nH]c12,100%,43%,70%
N#Cc1cccc(NC(=O)Nc2cccc(-c3cccc(-c4nc5cc(C(F)(F)F)ccc5[nH]4)c3)c2)c1,100%,99%,74%
O=C(Nc1ccc(-n2ccc(C(F)(F)F)n2)cc1)c1cccs1,89%,67%,6%
Cc1cc(=NN=Cc2ccccc2Cl)c2cc(C(F)(F)F)ccc2[nH]1,100%,75%,0%
O=C(Nc1ccc(Cl)c(C(F)(F)F)c1)NC1CCN(CCCCCNC(=O)C2CC2c2ccc(Cl)c(Cl)c2)CC1 (stereo not given),100%,41%,79%
N#Cc1ccc(-c2ccc(C(=O)NCC3CCN(CCN4CCC(c5ccc6c(c5OCC(N)=O)CCCC6)CC4)CC3)cc2)cc1,99%,99%,56%
CCCC(C)NC(=O)[C@H](CC1CCCCC1)NC(=O)c1ccc(O)c(-c2cccc(C(F)(F)F)c2)c1 (stereo not given in full),100%,98%,0%
COc1ccc(C[C@H](N)C(=O)N[C@H]2[C@@H](O)[C@H](n3cnc4c(N(C)C)ncnc43)O[C@@H]2CO)cc1.Cl,100%,91%,98%
CC(C)C[C@H]1c2[nH]c3ccc(Cl)cc3c2CCN1C(=O)CCc1ccccc1,95%,81%,0%
O=C(/C=C/c1ccc(Cl)c(Cl)c1)NCCCCCN1CCCN(C(=S)Nc2cccc(Cl)c2)CC1,93%,7%,19%
Cc1cc(NCCCCCCCCNc2cc(C)nc3ccccc23)c2ccccc2n1.Cl,100%,0%,59%
CN(C)CCCc1cc2c(cc1Cl)CCN2C(=O)Nc1ccc(-c2ccncc2)c2ccccc12,94%,0%,4%
